Common to all, as to assay: universal protein binding microarray (PBM); transcription factors of Arabidopsis thaliana; high values mean tight binding
One test concerns the target T1, GST-ANAC092(1-176) (Arabidopsis thaliana, UniProt Q9FKA0 1-176).
T1 sequence: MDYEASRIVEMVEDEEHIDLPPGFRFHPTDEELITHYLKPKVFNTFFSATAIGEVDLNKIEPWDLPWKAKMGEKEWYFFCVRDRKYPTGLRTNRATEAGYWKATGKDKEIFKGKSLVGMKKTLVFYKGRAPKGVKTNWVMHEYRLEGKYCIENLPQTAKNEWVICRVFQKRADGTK
Particulars: protein: recombinant; tags: GST; chain copies: 2; dsDNA, one strand shown. The procedure, abridged: (§1)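 Binding is expressed as the normalised enrichment score (E-score). Proteins carrying a GST tag, whether NAC-domain, full-length or DNA-binding-domain forms, were induced in cells, and zinc acetate was added for zinc-finger proteins. After purification on glutathione–Sepharose 4B and quantification by A280 or anti-GST western blot, each was applied in duplicate at 200 to 500 nM final to custom all-10-mer Agilent 4 × 180K arrays made double-stranded by primer extension. Gapped and ungapped 8-mers were scored.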

The target in a further test is GST-NTL6(1-168) (Arabidopsis thaliana, UniProt Q9SCK6 1-168). Particulars: protein: recombinant; tags: GST; chain copies: 2; dsDNA, one strand shown. The method, boiled down: as §1
Chain of GST-NTL6(1-168) (Q9SCK6 1-168): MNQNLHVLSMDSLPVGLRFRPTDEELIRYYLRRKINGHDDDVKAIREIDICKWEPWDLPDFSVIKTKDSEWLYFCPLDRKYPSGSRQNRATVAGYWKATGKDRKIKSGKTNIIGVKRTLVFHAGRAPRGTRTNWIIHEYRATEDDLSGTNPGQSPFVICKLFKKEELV
Another test has as its target T2, GST-ANAC019 NAC domain (Arabidopsis thaliana, UniProt Q9C932 14-162).
T2 sequence: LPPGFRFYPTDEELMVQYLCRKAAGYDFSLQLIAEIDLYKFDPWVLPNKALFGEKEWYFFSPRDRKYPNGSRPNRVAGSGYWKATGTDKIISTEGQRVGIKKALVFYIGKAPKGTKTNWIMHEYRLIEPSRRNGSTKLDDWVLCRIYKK
The conditions noted are these: protein: recombinant; tags: GST; chain copies: 2; dsDNA, one strand shown. The procedure, abridged: as §1

Another test concerns the target T3, GST-ANAC055(1-171) (Arabidopsis thaliana, UniProt Q9LDY8 1-171).
T3 sequence: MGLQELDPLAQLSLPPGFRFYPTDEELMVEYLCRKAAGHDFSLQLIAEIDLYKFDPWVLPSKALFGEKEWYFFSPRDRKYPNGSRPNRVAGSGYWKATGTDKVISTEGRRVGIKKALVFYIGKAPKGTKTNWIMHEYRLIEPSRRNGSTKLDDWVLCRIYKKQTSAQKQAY
The conditions noted are these: protein: recombinant; tags: GST; chain copies: 2; dsDNA, one strand shown. The method, boiled down: as §1

The target of the next test is T4, GST-ATAF1 NAC domain (Arabidopsis thaliana, UniProt Q39013 7-158).
T4 sequence: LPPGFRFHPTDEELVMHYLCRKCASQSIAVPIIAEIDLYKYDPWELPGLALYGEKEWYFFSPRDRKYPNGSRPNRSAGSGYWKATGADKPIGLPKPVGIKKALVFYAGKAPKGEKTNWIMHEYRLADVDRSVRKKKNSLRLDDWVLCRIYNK
Particulars: protein: recombinant; tags: GST; chain copies: 2; dsDNA, one strand shown. The method, boiled down:
as §1

The target of test [1] is T5, GST-ANAC092(1-285) full length (Arabidopsis thaliana, UniProt Q9FKA0 1-285).
T5 sequence: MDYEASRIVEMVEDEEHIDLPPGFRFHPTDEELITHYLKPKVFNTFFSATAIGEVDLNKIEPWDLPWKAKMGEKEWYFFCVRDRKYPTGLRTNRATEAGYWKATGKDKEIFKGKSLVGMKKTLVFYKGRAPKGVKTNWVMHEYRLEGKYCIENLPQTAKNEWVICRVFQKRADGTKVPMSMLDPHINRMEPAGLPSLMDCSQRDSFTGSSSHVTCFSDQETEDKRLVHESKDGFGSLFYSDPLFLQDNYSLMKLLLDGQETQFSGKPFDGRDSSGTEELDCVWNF
The conditions noted are these: protein: recombinant; tags: GST; chain copies: 2; dsDNA, one strand shown. The procedure, abridged: as §1

Another test has as its target T6, GST-NAP(1-166) (Arabidopsis thaliana, UniProt O49255 1-166).
T6 sequence: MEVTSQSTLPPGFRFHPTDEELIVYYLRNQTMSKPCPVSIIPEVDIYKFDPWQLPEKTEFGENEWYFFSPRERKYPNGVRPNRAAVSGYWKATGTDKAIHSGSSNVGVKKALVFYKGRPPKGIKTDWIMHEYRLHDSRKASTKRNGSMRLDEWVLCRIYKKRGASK
Particulars: protein: recombinant; tags: GST; chain copies: 2; dsDNA, one strand shown. The procedure, abridged:
as §1

The next test concerns the target T7, GST-NST2(1-184) (Arabidopsis thaliana, UniProt Q9M274 1-184).
T7 sequence: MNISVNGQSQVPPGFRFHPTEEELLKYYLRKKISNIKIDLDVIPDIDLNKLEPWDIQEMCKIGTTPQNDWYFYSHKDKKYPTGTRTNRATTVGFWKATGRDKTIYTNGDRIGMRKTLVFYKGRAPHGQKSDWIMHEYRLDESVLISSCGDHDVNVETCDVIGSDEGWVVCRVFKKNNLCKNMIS
Particulars: protein: recombinant; tags: GST; chain copies: 2; dsDNA, one strand shown. The method, boiled down: as §1

The target of a further test is T8, GST-NTL8 NAC domain (Arabidopsis thaliana, UniProt Q9XIN7 14-156).
T8 sequence: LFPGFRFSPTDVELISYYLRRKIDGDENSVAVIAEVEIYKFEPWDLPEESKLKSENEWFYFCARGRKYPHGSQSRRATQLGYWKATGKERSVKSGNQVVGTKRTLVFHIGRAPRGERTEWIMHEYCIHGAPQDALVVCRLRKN
The conditions noted are these: protein: recombinant; tags: GST; chain copies: 2; dsDNA, one strand shown. The method, boiled down: as §1

The target in another test is T9, GST-SND1(1-203) (Arabidopsis thaliana, UniProt Q9LPI7 1-203).
T9 sequence: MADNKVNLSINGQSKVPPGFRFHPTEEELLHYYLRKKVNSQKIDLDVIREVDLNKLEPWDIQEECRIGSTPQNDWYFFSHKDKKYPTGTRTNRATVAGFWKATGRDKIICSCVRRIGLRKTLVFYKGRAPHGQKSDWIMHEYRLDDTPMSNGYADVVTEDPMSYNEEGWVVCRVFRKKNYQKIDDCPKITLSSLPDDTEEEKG
The conditions noted are these: protein: recombinant; tags: GST; chain copies: 2; dsDNA, one strand shown. The procedure, abridged:
as §1

A further test addresses T10, GST-VND3 NAC domain (Arabidopsis thaliana, UniProt Q9FH59 12-162).
T10 sequence: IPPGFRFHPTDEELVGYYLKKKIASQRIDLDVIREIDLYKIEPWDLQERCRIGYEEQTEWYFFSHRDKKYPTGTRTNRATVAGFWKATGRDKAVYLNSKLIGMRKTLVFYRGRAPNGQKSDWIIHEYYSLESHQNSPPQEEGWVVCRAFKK
The conditions noted are these: protein: recombinant; tags: GST; chain copies: 2; dsDNA, one strand shown. The procedure, abridged:
as §1

The next test has as its target T11, GST-VND7 NAC domain (Arabidopsis thaliana, UniProt Q9C8W9 9-158).
T11 sequence: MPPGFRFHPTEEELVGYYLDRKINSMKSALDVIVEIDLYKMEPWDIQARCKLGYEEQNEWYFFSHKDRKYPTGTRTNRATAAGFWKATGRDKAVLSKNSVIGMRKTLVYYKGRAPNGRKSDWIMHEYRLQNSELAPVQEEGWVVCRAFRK
The conditions noted are these: protein: recombinant; tags: GST; chain copies: 2; dsDNA, one strand shown. The procedure, abridged:
as §1

In the next test the target is GST-WRKY1(266-371) (Arabidopsis thaliana, UniProt Q9SI37 266-371). The conditions noted are these: protein: recombinant; tags: GST; dsDNA, one strand shown. The method, boiled down:
as §1

Chain of GST-WRKY1(266-371) (Q9SI37 266-371): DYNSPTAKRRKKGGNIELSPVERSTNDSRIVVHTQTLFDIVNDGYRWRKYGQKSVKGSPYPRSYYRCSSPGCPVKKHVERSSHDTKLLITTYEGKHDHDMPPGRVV

As for CACGAAAG, the binding signal is 0.407 E-score with GST-ANAC092(1-176); 0.109 E-score in the test with GST-NTL6(1-168); 0.25 E-score in the test with GST-ANAC019 NAC domain; 0.216 E-score in the test with GST-ANAC055(1-171); 0.133 E-score with GST-ATAF1 NAC domain; 0.411 E-score in test [1]. The binding signal in the test with GST-NAP(1-166) was found to be 0.17 E-score; with GST-NST2(1-184), 0.189 E-score; in the test with GST-NTL8 NAC domain it was 0.121 E-score; with GST-SND1(1-203) it was 0.184 E-score; with GST-VND3 NAC domain it was 0.191 E-score; in the test with GST-VND7 NAC domain it was 0.132 E-score. The binding signal with GST-WRKY1(266-371) was 0.0838 E-score.
As for TAACGTAA, the binding signal with GST-ANAC092(1-176) came out at 0.452 E-score; in the test with GST-NTL6(1-168), 0.135 E-score; with GST-ANAC019 NAC domain it was 0.25 E-score; in the test with GST-ANAC055(1-171), 0.254 E-score; with GST-ATAF1 NAC domain, 0.34 E-score; in [1] it was 0.449 E-score. The binding signal with GST-NAP(1-166) came to 0.309 E-score; in the test with GST-NST2(1-184) it was 0.402 E-score; with GST-NTL8 NAC domain, 0.174 E-score; with GST-SND1(1-203), 0.488 E-score; with GST-VND3 NAC domain, 0.375 E-score; with GST-VND7 NAC domain it was 0.413 E-score. Also, the binding signal in the test with GST-WRKY1(266-371) is 0.0682 E-score.
Take ACGTAAGT: the binding signal with GST-ANAC092(1-176) amounted to 0.357 E-score; with GST-NTL6(1-168) it was 0.212 E-score; with GST-ANAC019 NAC domain, 0.418 E-score; with GST-ANAC055(1-171) it was 0.402 E-score; with GST-ATAF1 NAC domain it was 0.407 E-score; in test [1] it was 0.39 E-score. In addition, the binding signal with GST-NAP(1-166) was 0.344 E-score; with GST-NST2(1-184) it was 0.233 E-score; with GST-NTL8 NAC domain it was 0.125 E-score; with GST-SND1(1-203), 0.35 E-score; with GST-VND3 NAC domain, 0.414 E-score; in the test with GST-VND7 NAC domain, 0.42 E-score. Further, in the test with GST-WRKY1(266-371), the binding signal is 0.112 E-score.
In the case of ACACGCAA, the binding signal turned out to be 0.498 E-score with GST-ANAC092(1-176); 0.0863 E-score with GST-NTL6(1-168); 0.484 E-score with GST-ANAC019 NAC domain; 0.473 E-score with GST-ANAC055(1-171); 0.439 E-score with GST-ATAF1 NAC domain; 0.498 E-score in test [1]. In addition, the binding signal with GST-NAP(1-166) came out at 0.487 E-score; in the test with GST-NST2(1-184), 0.47 E-score; with GST-NTL8 NAC domain it was 0.218 E-score; in the test with GST-SND1(1-203), 0.477 E-score; with GST-VND3 NAC domain, 0.477 E-score; with GST-VND7 NAC domain, 0.482 E-score. Besides, the binding signal with GST-WRKY1(266-371) stood at 0.172 E-score.
As to ACGCAAGA, the binding signal came to 0.449 E-score with GST-ANAC092(1-176); 0.116 E-score with GST-NTL6(1-168); 0.243 E-score in the test with GST-ANAC019 NAC domain; 0.264 E-score with GST-ANAC055(1-171); 0.156 E-score with GST-ATAF1 NAC domain; 0.456 E-score in test [1]. Besides, the binding signal amounted to 0.285 E-score with GST-NAP(1-166); 0.315 E-score with GST-NST2(1-184); 0.128 E-score with GST-NTL8 NAC domain; 0.405 E-score with GST-SND1(1-203); 0.252 E-score in the test with GST-VND3 NAC domain; 0.194 E-score with GST-VND7 NAC domain. For the same sequence, the binding signal with GST-WRKY1(266-371) stood at 0.123 E-score.
GTACGTCA: the binding signal worked out at 0.441 E-score with GST-ANAC092(1-176); 0.0743 E-score with GST-NTL6(1-168); 0.413 E-score with GST-ANAC019 NAC domain; 0.295 E-score in the test with GST-ANAC055(1-171); 0.366 E-score in the test with GST-ATAF1 NAC domain; 0.45 E-score in test [1]. The binding signal came out at 0.363 E-score with GST-NAP(1-166); 0.244 E-score with GST-NST2(1-184); 0.149 E-score with GST-NTL8 NAC domain; 0.422 E-score with GST-SND1(1-203); 0.38 E-score with GST-VND3 NAC domain; 0.373 E-score with GST-VND7 NAC domain. Also, the binding signal with GST-WRKY1(266-371) amounted to 0.228 E-score.

(Values after article PMC4081100, “A DNA-binding-site landscape and regulatory network analysis for NAC transcription factors in Arabidopsis thaliana”.)
